Composite z-score and z-score data for 5 compounds are collected here from PubChem BioAssay.

A short description of experiment [1]: small molecules captured by biotinylated probe aFSTL3 – biochemical, small-molecule microarray, fluorescence 635/667, stem cell growth factor project, primary screen (AID 1064).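 Also: measures binding of the biotinylated anti-FSTL3 antibody to printed compounds.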 As to conditions: higher = more signal.
Experiment [2] is described as follows: binders from COS7 lysate, DM2A8 probe, primary screen, torsin A project, cell lysate, small-molecule microarray, fluorescence 635/667 (AID 1065). As to conditions: higher = more signal, COS7 lysate expressing mutant human TOR1A.
A short description of experiment [3]: small molecules captured by biotinylated probe aFGF2 – biochemical, small-molecule microarray, fluorescence 635/667, stem cell growth factor project, primary screen (AID 1067).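 Also: measures binding of biotinylated aFGF2 protein to printed compounds on slides; z-score merges feature fluorescence and signal-to-noise across triplicate slides.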 The conditions noted are these: higher = more signal.
Experiment [4] in a line: small molecules captured by biotinylated probe aFGF10 – biochemical, small-molecule microarray, fluorescence 635/667, stem cell growth factor project, primary screen (AID 1071).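 Also: score merges 667 nm spot intensity and signal to noise from triplicate slides.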 The conditions noted are these: higher = more signal.
Experiment [5] concerns the target Neurogenic locus notch homolog protein 2 (Homo sapiens) (UniProt Q04721). Put plainly: small molecules binding Notch2 protein – biochemical, small-molecule microarray, 635 nm fluorescence, stem cell growth factors, primary screen (AID 1073). The conditions noted are these: higher = more signal.
The target of experiment [6] is Pro-neuregulin-1, membrane-bound isoform (Homo sapiens) (UniProt Q02297). Put plainly: small molecules binding neuregulin-1 protein – biochemical, small-molecule microarray, fluorescence 635/667, psychiatric disease protein project, primary screen (AID 1075).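 Also: score combines 667 nm spot fluorescence with signal to noise.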 As to conditions: NRG1 binding, 635 nm fluorescence, higher = more signal.
The subject of experiment [7] is Neuregulin-1 EGF-like domain. Put plainly: small molecules binding NRG1 EGF domain – biochemical, small-molecule microarray, 635 nm fluorescence, primary screen (AID 1081).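 Also: binding of the protein to compounds printed on small-molecule microarray slides.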 The conditions noted are these: higher = more signal.
Experiment [8] can be described thus: FRG1 expression reporter modulators in myotubes – cell-based, C2C12 myotubes, firefly/Renilla luciferase, luminescence, FRG1 inhibition for FSHD, primary screen (AID 1084). As to conditions: FRG1 promoter luciferase, higher = more signal, called active from +8 up or from −8 down.
Experiment [9] in a line: small molecules captured by biotinylated probe aFST – biochemical, small-molecule microarray, fluorescence 635/667, stem cell growth factor project, primary screen (AID 1086).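 Also: score merges 667 nm fluorescence with signal-to-noise of each printed compound spot.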 The conditions noted are these: higher = more signal.
A short description of experiment [10]: binders of probe aHhip on microarray, primary screen, stem cell growth factor project, biochemical, small-molecule microarray, fluorescence 635/667 (AID 1087).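 Also: score merges spot fluorescence at 667nm with spot signal to noise ratio.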 The conditions noted are these: higher = more signal.
Experiment [11] has as its system PRMT1 (protein arginine N-methyltransferase 1). Briefly: small molecules binding arginine methyltransferase PRMT1 – biochemical, small-molecule microarray, 635 nm fluorescence, primary screen (AID 1088).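 Also: binding of Prmt1 protein to compounds spotted on small-molecule microarray slides.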 The conditions noted are these: higher = more signal.
Experiment [12] can be described thus: growth effects on S. cerevisiae YJM789 – YJM789 clinical isolate, OD600, 24 h, basal, primary screen (AID 1089).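 Also: growth of clinical yeast isolate S. cerevisiae YJM 789 seeded 1000 cells per well; test concentration not given here.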 The conditions noted are these: higher = more signal, called active from +8 up or from −8 down.
A short description of experiment [13]: S. pombe growth modifiers, basal conditions – strain 972, OD600, 24 h, no modulator, primary screen (AID 1090).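 Also: basal condition with compound alone and no growth modifier present; test concentration not given here.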 As to conditions: S. pombe 972 growth, higher = more signal, called active from +8 up or from −8 down.
A short description of experiment [14]: budding yeast growth modifiers under rapamycin – strain BY4716, OD600, 96 h, primary screen (AID 1091). Also: test concentration not given here. The conditions noted are these: S. cerevisiae BY4716 + rapamycin, higher = more signal, called active from +8 up or from −8 down.
For experiment [15], the target named is Torsin-1A-interacting protein 2 (Homo sapiens) (UniProt Q8NFQ8). Briefly: small molecules binding lysate-expressed LULL1 – cell lysate, human LULL1 lysate, 635/667 nm fluorescence, primary screen (AID 1092).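 Also: score merges per-feature 667 nm fluorescence with signal-to-noise.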 The conditions noted are these: small-molecule microarray, hLULL1 lysate binding, 635 nm fluorescence; higher = more signal.
A short description of experiment [16]: optical density change of DRC41 E. coli – strain DRC41, OD650, 24 h, E. coli filamentation project, primary screen (AID 1093).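 Also: MC1000 strain lacking acrAB efflux and sulA so SOS filamentation is blocked; test concentration not given here.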 The conditions noted are these: E. coli DRC41 growth, higher = more signal, called active from +8 up or from −8 down.
A short description of experiment [17]: probe aLefty2 binding to arrayed compounds – biochemical, biotinylated probe, 635/667 nm fluorescence, primary screen (AID 1094).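 Also: score merges spot fluorescence near 667 nm with spot signal-to-noise ratio.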 The conditions noted are these: small-molecule microarray, higher = more signal.
Experiment [18] concerns Noggin (protein binding on small-molecule microarray). Put plainly: small molecules binding Noggin protein – biochemical, 635/667 nm fluorescence, primary screen (AID 1095).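 Also: score merges 667 nm feature fluorescence with signal to noise over triplicate slides.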 As to conditions: 635 nm fluorescence, higher = more signal.
In experiment [19] the target is Neurogenic locus notch homolog protein 3 (Homo sapiens) (UniProt Q9UM47). Put plainly: small molecules binding NOTCH3 protein – biochemical, 635/667 nm fluorescence, primary screen (AID 1096). The conditions noted are these: small-molecule microarray, 635 nm fluorescence, higher = more signal.
Experiment [20] can be described thus: probe aEGFR binding to arrayed compounds – biochemical, biotinylated probe, 635/667 nm fluorescence, primary screen (AID 1097).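 Also: probe is a biotinylated anti-EGFR antibody binding compounds printed on slides; score combines fluorescence near 667 nm and signal to noise of each spot.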 The conditions noted are these: small-molecule microarray, higher = more signal.

Activity calls are given as the source filed them.

Sequence of Torsin-1A-interacting protein 2 (Homo sapiens) (Q8NFQ8 whole entry, looked up): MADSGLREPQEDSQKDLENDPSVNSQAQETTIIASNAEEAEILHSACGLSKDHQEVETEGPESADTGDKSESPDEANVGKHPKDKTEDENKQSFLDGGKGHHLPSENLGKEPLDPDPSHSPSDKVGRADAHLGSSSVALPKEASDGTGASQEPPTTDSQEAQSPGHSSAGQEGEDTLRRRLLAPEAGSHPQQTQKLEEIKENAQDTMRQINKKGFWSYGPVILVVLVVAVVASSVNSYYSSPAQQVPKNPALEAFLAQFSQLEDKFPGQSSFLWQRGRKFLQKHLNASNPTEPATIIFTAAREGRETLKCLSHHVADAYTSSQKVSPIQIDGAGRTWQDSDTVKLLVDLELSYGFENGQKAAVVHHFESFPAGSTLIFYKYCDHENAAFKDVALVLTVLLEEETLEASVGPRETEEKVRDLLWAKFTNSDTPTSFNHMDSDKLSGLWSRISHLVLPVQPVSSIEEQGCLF
Sequence of Pro-neuregulin-1, membrane-bound isoform (Homo sapiens) (Q02297 whole entry, looked up, the tested form may be a part, canonical isoform): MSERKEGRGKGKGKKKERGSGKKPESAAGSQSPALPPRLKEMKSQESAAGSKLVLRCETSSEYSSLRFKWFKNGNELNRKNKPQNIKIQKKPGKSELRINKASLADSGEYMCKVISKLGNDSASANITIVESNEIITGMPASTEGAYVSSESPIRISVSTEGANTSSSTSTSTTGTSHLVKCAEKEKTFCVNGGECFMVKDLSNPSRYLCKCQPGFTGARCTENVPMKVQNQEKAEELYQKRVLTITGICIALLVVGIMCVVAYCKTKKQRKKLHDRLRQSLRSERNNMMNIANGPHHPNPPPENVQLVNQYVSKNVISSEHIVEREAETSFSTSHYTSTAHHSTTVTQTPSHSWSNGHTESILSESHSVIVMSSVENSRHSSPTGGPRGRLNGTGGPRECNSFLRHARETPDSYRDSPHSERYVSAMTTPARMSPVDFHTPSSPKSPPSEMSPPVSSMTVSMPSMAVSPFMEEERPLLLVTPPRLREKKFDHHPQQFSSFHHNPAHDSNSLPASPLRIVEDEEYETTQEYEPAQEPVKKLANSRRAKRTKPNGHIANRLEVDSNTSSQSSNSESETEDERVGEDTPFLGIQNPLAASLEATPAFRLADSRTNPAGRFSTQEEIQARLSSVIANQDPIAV
Sequence of Neurogenic locus notch homolog protein 3 (Homo sapiens) (Q9UM47 whole entry, looked up): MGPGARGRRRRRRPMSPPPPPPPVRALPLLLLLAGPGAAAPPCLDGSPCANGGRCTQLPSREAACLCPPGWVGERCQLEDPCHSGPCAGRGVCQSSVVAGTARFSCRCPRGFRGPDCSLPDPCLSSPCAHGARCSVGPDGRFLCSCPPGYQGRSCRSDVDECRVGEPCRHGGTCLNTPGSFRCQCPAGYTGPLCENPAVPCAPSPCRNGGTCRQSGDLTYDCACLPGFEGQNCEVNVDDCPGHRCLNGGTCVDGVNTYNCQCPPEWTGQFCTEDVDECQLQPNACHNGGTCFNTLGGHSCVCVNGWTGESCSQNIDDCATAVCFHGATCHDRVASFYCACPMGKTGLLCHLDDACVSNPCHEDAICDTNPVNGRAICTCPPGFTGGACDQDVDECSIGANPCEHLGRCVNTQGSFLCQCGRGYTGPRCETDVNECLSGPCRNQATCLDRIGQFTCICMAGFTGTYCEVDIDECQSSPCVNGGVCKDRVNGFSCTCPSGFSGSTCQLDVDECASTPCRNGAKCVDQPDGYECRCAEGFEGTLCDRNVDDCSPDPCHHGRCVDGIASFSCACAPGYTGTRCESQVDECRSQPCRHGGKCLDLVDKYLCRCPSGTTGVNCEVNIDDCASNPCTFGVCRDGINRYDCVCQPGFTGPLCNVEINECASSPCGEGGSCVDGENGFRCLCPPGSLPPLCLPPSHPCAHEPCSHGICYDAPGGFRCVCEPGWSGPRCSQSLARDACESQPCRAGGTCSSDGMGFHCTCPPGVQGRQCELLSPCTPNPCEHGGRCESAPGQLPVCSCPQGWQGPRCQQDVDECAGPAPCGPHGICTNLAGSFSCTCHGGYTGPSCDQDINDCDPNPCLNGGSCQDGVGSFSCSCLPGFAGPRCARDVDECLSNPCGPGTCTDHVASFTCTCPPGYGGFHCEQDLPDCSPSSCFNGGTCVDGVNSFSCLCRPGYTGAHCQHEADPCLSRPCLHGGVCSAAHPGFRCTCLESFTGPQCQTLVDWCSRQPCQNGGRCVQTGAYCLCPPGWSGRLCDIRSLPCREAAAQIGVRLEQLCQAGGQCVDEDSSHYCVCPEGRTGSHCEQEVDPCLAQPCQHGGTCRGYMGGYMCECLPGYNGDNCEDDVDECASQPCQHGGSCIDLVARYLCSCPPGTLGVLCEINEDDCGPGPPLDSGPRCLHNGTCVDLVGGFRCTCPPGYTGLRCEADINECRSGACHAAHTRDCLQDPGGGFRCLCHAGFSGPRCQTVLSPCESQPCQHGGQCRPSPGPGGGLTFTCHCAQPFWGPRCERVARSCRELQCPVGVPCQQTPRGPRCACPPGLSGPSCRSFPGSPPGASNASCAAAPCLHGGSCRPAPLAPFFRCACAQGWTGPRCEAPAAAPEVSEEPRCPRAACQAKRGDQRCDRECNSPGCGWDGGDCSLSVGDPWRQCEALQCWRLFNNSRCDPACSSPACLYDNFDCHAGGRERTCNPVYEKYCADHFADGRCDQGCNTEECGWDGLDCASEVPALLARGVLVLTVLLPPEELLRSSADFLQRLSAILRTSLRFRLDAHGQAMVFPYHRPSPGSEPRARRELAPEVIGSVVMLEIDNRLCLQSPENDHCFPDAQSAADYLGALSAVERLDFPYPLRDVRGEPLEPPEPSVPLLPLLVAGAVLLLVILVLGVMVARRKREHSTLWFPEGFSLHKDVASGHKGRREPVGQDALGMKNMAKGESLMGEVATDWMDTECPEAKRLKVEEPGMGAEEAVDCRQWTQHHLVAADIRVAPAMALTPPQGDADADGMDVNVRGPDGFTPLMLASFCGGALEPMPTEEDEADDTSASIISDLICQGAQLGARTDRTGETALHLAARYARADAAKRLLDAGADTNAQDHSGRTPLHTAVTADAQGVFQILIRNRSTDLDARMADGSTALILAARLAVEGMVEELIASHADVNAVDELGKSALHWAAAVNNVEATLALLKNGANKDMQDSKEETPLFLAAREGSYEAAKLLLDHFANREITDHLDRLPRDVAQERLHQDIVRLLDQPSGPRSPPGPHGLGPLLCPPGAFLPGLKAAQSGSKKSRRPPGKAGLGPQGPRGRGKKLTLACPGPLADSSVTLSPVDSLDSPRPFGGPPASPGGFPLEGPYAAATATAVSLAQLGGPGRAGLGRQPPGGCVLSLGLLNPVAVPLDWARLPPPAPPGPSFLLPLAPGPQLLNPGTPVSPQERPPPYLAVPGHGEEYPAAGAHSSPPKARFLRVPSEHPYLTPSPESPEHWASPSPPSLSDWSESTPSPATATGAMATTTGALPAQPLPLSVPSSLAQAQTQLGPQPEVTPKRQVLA

Turning to `O=C(CS)NCCCCCNC(=O)[C@@H]1C[C@@H]2C(=O)N[C@@H](Cc3ccccc3)C(=O)N2[C@@H]1c1cccc(OCCO)c1`, the composite z-score in experiment [1] is -0.0315; in experiment [2], 0.692; in [3], -0.01; in experiment [4], 0.325; in experiment [5], 0.0566; in experiment [6], 1.43. Further, the composite z-score in experiment [7] was 1.39; in [9], 0.0454; in experiment [10], -0.277; in [11] it was 1.56; in experiment [15], 3.04; in experiment [17], -0.515. Moreover, the composite z-score in experiment [18] was 0.203; in experiment [19], 0.823; in [20], -0.0271. Also, the z-score in experiment [8] was 0.057 (inactive); in [12], 0.368 (inactive); in experiment [13] it was -0.653 (inactive); in experiment [14] it was 0.658 (inactive); in experiment [16], 0.142 (inactive).

Turning to `CC(=O)N1CC(C(O)C2C=CC3C(=O)NC(=O)C3N2Nc2ccc(Cl)cc2Cl)c2ccccc21` (stereo not given), the composite z-score in experiment [1] is 0.856; in experiment [2] it was -0.0312; in experiment [3], 0.203; in experiment [4], 0.925; in experiment [5], 1.28; in [6], 1.7. Also, the composite z-score in experiment [7] was 0.727; in experiment [9], 0.496; in experiment [10], 0.0854; in experiment [11] it was 0.825; in experiment [15], 2.74; in experiment [17] it was 0.131. Besides, the composite z-score in experiment [18] is -0.575; in [19], 0.91; in experiment [20], -0.0594. The z-score was 0.425 (inactive) in experiment [8]; 1.14 (inactive) in experiment [12]; 0.734 (inactive) in [13]; 1.81 (inactive) in experiment [14]; -0.948 (inactive) in experiment [16].

As for `CC(C)C[C@@H]1NC(=O)CNC(=O)[C@@]23C(=O)N[C@@H](Cc4ccccc4)C2[C@H](C)[C@@]2(C)O[C@H]2C3/C=C/C/C=C\CNC1=O` (stereo not given in full), the composite z-score is -0.454 in experiment [1]; 0.109 in experiment [2]; -0.087 in [3]; 0.68 in experiment [4]; 0.429 in [5]; 0.345 in experiment [6]. For the same compound, the composite z-score is 0.919 in [7]; 0.0427 in experiment [9]; -0.171 in [10]; 1.31 in experiment [11]; 2.72 in [15]; -0.159 in experiment [17]. The composite z-score in experiment [18] was 0.363; in experiment [19], 1.01; in [20], -0.0828. The z-score in [8] is 1.4 (inactive); in experiment [12], -0.536 (inactive); in [13], -0.26 (inactive); in [14], -0.0716 (inactive); in [16], -0.461 (inactive).

On to `C[C@@H]1ON(c2ccc(I)cc2)[C@H](c2ccc(OC(=O)OC(C)(C)C)cc2)[C@H]1C(=O)N1C(=O)OC[C@H]1Cc1ccccc1`, for which the composite z-score in [1] is -0.478; in experiment [2], 0.0988; in [3] it was -0.175; in [4], 0.253; in experiment [5], 0.756; in experiment [6] it was 0.178. Also, the composite z-score in [7] is 0.492; in experiment [9] it was 0.238; in experiment [10] it was -0.0672; in experiment [11], 1.35; in experiment [15], 2.08; in experiment [17], -0.0736. Besides, the composite z-score in experiment [18] was 0.447; in experiment [19], 1.02; in [20] it was -0.0351. Besides, the z-score in experiment [8] is 3.7 (inactive); in experiment [12], -0.0865 (inactive); in [13], -1.73 (inactive); in experiment [14], 1.9 (inactive); in experiment [16] it was 1.77 (inactive).

Turning to `CCCNC(=O)[C@@]1(Sc2ccc(C)cc2)CC(=O)N(C2CCCCC2)[C@@H]1c1ccc(CO)cc1I`, the composite z-score is 0.152 in [1]; 0.481 in experiment [2]; -0.0788 in experiment [3]; 0.182 in experiment [4]; 0.517 in [5]; 0.772 in experiment [6]. Further, the composite z-score in [7] was 1.25; in experiment [9], -0.0962; in [10], -0.383; in experiment [11] it was 1.56; in experiment [15], 2.44; in experiment [17], -0.273. Moreover, the values for the composite z-score in experiment [18], in experiment [19] and in experiment [20] were -0.447, 0.298 and -0.0643, respectively. The z-score in [8] is -3.57 (inactive); in experiment [12], -1.2 (inactive); in experiment [13] it was 0.554 (inactive); in experiment [14], -0.133 (inactive); in [16] it was 0.19 (inactive).
